For 40 sequences, PBM binding z-score results are on record in the supplement of paper PMC6555819.

The test system of the test is VDR:RXRa (NR concentration 270 nM, RXRa partner concentration 90 nM). The test is described as follows: PBM binding z-score (relative to random genomic background probes); higher = stronger binding; sequences stand for … in GC…GCGATTGACAGCGTAGAATGAAGG
Here is the method:
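Protein-binding microarray (Agilent 4x180K custom design, double-stranded 60-nt probes: 5' GC cap, 34-nt variable region, 24-nt constant primer region; full probe sequence given). Purified or IVT nuclear receptor:RXRα heterodimers (3:1 NR:RXRα, mostly 270:90 nM) or homodimers were incubated for 1 h in PBS with 2% milk and no ligand, then detected with Alexa488 antibodies. Fluorescence from o1-orientation probes (~5 replicates averaged) was converted to z-scores against 500 random hg19 background probes. Variable regions are seed direct-repeat (DR0–DR5) sites, all their single-nucleotide variants and half-site ablations.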
The sequence TCAGACACGTGAAGGTAACTCAGGTACGCAGTCG registered a PBM binding z-score of 0.881.
In turn, TCAGACAGGTGATGGTAACTCAGGTACGCAGTCG yielded a PBM binding z-score of 0.615.
For CGTCCAAGGTCAGGGTCAGTGAAAGAGACTCGAA the value was 3.92.
Next, CGTCCAAGGTCAGCAGGTTAGTGAAAGCGACGTG: 4.07; ACTATTAGTTGACTTAGAGCAACCGATACGACGC: -0.14.
The sequence TGTAAAAGTTCAAAGGTAACGTAAGTATCCACAC came in with a PBM binding z-score of 4.65.
For TCTTGTAGATCAATATAGGTTAAGAAAGTGCGCT the value was 1.24; for ATATGTAGGTTAGATCCGGGTCATTCAGGCTATG, 3.5; for TCAGACAGGTGAAGGTAACTCGGGTACGCAGTCG, 1.45.
For CGTCCAAGGTCCAGGTCAGTGAAAGAGACTCGAA the value was 0.373.
TCTAGTTGGTCAAAGGACACACACTCGAAATGCG returned a PBM binding z-score of 1.05.
In the case of AGAACGAGGGCAATGAGTTGATCGCACGGGTGGC, the PBM binding z-score turned out to be 5.13.
Next, AGAATGAGGTTACCAAAGATCAGGGTAACGCTTG: 1.6; ATCTCTAGGTAAAGTGCAGTGAAAGATCGATAGA: 0.146; GCTGCTAGGTCAACTGATGGTCAGATAAAGCTCG: 1.82.
ACTTACCGGTCAACGAGGTTATAGCACGCGTATA: the PBM binding z-score was 6.19.
In the case of CCTACTGGGCCAAATAGGTCATTGATGCCGATAA, the PBM binding z-score is 2.51.
For TCATATAGGTAAATGCTAGGAGAAAGTCCGATCT the value was 0.71; for AATATAGGGTCACTAGGCCAGAGTAGGTACGAAT, 4.06.
As for AGTCAAAGTTCCTCTAGGTAACGTAAGATATGCT, the PBM binding z-score is 0.145.
Next, CCTACTGGGCTACGAAAGGTCATTGATTCAGTGA: 3.71; CGAACTAGGTCATTGACAGGACCGTGAATAGTAA: 1.51.
In turn, TCTTGTAGATCAATAGACGTTAAGAAAGTGCGCT came in with a PBM binding z-score of 0.326.
On to TCTTGTAGATCAACAGGACGTTAAGAAAGATCGA, for which the PBM binding z-score is 0.305.
In the case of CAACCTAGGTCAAGAGGTCAAAGTCCGCTTCCCG, the PBM binding z-score is 6.21.
TAGCCTAGGCCATGCGGGCCAGTATAGTGTCGGC yielded a PBM binding z-score of -1.04.
Next, TCGAGTAGGTTAGTCGGGGCATGCAGCCAACATA: 1.24.
For CGTCCAAGGTCAAAGGTCAGTGATGAGATGACGG the value was 6.62; for CGTCCAAGGTCTGAGAGGTCAGTGAATGCCGAGT, 3.29.
CTTACTGGGCCATCAGGTCATTGATATCAACGTT gave a PBM binding z-score of 1.91.
For ACTACAGGGTCACTAGGCCAGAGTAGGTACGAAT the value was 3.76; for GCGACGGGGGCATCAGCAGGTTACCATAACTTAA, 3.67; for ATATGTAGGTTACTTCCGGGTCATTCAGGCTATG, 3.93.
Turning to GCTATTAGTTGAAAGGGCAACGGAATGATTCTCG, the PBM binding z-score turned out to be 0.383.
The sequence CATACAGGTTCAGCTAGGCCAGAGTAGGGACGGC registered a PBM binding z-score of 1.99.
For GCTAGTTCGTCAGTAAAAGGTCACACACCGGTCG the value was 4.28.
For CATACAGGATCAGCTAGGCCAGAGTAGGGACGGC the value was -0.514; for GCTAGCAGGCCATTTGGGTCAGTCAATGACGGGC, 0.157.
Next, CCGACTGGGGCAGAAAGGTGACCATACCATCCGG: -0.31; CCTACTGGGCCATTCAAAGGTCATTGATCATATG: 3.96.
